# Test results: PubChem BioAssay (EPA / NIEHS)
# Records with an inconclusive call do not appear. The source made the active and inactive calls. The calls were made as follows: active = hit-call score of the fitted dose curve at least 0.9, where 1 is the maximum; inconclusive = response in the unintended direction; inactive = score below 0.9.
# Legend:
# [1] = molecular target: human Sirtuin 1 (SIRT1), SIRT1 (gene 23411) (UniProt Q96EB6); assay: NVS_ENZ_hSIRT1: NovaScreen (NVS) Enzymatic Assay for human Sirtuin 1 (SIRT1) (AID 2283219)
# Description: (§1) NVS_ENZ_hSIRT1 is a biochemical, single-readout assay that uses extracted gene-proteins in a cell-free assay. Measurements were taken 1 hour after chemical dosing in a 384-well plate.NVS_ENZ_hSIRT1 is one of one assay component(s) measured or calculated from the NVS_ENZ_hSIRT1 assay. It is designed to make measurements of enzyme activity, a form of enzyme reporter, as detected with fluorescence intensity signals by Fluorescence and electrophoretic mobility shift technology.Data from the assay component NVS_ENZ_hSIRT1 was analyzed into 1 assay endpoint. This assay endpoint, NVS_ENZ_hSIRT1, was analyzed in the positive analysis fitting direction relative to DMSO as the negative control and baseline of activity. Using a type of enzyme reporter, loss-of-signal activity can be used to understand changes in the enzymatic activity as they relate to the gene SIRT1. Furthermore, this assay endpoint can be referred to as a primary readout, because this assay has produced multiple assay endpoints where this one serves a enzymatic activity function. To generalize the intended target to other relatable targets, this assay endpoint is annotated to the hydrolase intended target family, where the subfamily is protein deacetylase.
# Binding assays used specific radioligands (tritiated, iodinated) with non-radioactive competitive displacement ligands in agonist or antagonist protocols (as indicated) and various reference compounds and inhibitors to titrate specific binding to receptors and transporters. Most enzyme assays (CYPs, kinases, phosphatases, proteases, HDACs) used recombinant protein and specific substrates (fluorescence mostly, some colorimetric and radioactive) and inhibitors, followed by a biochemical separation of substrate and product. All assays for the biochemical HTS were initially run in duplicate at a single concentration (10 uM for CYP450 assays and 25 uM for all others). […]
# [2] = molecular target: human Protein Tyrosine Phosphatase Receptor Type C (PTPRC), PTPRC (gene 5788) (UniProt P08575); assay: NVS_ENZ_hPTPRC: NovaScreen (NVS) Enzymatic Assay for human Protein Tyrosine Phosphatase Receptor Type C (PTPRC) (AID 2283212)
# Chain of human Protein Tyrosine Phosphatase Receptor Type C (PTPRC), PTPRC (gene 5788) (P08575 whole entry, looked up): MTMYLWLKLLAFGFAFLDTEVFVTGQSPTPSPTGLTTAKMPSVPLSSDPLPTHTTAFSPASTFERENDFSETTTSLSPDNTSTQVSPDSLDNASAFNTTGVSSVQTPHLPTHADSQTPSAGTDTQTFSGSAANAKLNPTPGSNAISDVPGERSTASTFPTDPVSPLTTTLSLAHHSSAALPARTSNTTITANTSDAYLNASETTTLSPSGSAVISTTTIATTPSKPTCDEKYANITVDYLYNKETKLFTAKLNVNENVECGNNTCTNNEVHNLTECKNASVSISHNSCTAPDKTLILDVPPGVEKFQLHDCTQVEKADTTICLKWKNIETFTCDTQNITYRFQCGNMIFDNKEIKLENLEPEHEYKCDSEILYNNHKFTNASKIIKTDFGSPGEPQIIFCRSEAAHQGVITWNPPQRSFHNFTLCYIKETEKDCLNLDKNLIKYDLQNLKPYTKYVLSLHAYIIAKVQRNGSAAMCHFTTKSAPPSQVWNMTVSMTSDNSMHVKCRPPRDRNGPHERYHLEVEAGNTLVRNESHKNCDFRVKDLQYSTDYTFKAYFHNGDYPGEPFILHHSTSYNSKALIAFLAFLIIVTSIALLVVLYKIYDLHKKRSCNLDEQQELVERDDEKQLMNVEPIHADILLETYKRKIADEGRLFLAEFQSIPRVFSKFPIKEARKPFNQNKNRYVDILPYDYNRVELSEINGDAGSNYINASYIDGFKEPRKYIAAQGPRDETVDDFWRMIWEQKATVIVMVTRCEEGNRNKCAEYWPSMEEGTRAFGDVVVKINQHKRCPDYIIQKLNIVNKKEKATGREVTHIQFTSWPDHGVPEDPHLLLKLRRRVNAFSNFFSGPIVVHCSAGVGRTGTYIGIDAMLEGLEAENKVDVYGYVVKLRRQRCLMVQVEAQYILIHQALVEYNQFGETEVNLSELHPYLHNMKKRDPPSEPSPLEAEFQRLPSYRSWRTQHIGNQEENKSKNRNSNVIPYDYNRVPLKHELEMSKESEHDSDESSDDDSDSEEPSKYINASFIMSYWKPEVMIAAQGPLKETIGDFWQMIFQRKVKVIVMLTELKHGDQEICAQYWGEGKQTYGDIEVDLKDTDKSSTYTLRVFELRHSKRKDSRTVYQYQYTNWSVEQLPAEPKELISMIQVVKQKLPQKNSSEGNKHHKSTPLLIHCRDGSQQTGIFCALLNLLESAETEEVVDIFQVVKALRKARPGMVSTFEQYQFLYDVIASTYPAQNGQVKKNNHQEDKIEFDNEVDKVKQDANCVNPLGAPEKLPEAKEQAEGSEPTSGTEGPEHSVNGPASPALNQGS
# Summary of the method: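 Yeast-extracted human PTPRC used in a cell-free colorimetric enzyme activity read-out, 1 h after dosing. Primary screen in duplicate at 25 uM; actives rerun in concentration-response up to 50 uM, DMSO as baseline.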
# [3] = molecular target: human Protein Tyrosine Phosphatase Receptor Type M (PTPRM), PTPRM (gene 5797) (UniProt P28827); assay: NVS_ENZ_hPTPRM: NovaScreen (NVS) Enzymatic Assay for human Protein Tyrosine Phosphatase Receptor Type M (PTPRM) (AID 2283215)
# Chain of human Protein Tyrosine Phosphatase Receptor Type M (PTPRM), PTPRM (gene 5797) (P28827 whole entry, looked up): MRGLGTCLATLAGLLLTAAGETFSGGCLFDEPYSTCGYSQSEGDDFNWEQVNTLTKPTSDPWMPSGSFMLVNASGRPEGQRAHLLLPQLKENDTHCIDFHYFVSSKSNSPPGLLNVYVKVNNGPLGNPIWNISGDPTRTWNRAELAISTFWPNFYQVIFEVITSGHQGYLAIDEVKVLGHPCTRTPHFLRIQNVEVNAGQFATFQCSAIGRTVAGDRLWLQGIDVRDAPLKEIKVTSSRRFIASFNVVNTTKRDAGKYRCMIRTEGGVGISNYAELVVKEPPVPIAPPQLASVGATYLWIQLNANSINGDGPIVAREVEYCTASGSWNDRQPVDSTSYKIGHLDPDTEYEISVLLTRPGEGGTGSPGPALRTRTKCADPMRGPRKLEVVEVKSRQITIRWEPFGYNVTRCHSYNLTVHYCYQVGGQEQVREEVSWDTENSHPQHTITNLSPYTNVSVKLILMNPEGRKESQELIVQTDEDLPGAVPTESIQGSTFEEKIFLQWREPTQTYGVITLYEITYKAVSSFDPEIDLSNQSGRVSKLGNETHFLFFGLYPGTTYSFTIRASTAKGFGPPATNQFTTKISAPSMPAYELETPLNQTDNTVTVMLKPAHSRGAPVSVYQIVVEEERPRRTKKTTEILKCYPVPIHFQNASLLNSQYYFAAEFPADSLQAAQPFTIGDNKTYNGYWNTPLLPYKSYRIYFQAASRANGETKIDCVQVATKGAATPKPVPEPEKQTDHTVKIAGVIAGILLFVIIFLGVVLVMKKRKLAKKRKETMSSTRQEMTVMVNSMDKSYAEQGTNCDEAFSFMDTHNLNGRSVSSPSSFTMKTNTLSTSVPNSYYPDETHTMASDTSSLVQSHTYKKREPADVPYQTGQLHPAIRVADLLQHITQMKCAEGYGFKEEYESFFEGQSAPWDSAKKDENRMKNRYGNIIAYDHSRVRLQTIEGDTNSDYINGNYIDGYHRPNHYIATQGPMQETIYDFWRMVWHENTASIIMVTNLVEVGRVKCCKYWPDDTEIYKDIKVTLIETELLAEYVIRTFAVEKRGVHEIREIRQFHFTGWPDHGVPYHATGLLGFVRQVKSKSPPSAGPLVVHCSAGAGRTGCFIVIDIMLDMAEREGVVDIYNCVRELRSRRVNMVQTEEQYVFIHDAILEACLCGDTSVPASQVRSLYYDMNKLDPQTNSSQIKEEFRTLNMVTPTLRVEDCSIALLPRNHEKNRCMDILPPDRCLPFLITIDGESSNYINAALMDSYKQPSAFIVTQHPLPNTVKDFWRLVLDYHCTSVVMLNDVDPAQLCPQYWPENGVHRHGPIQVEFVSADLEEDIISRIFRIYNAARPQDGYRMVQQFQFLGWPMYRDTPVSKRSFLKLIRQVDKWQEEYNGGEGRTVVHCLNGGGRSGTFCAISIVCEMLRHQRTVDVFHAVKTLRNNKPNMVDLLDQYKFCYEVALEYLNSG
# Summary of the method: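 Cell-free recombinant PTPRM with fluorogenic substrate; product separated from substrate by electrophoretic mobility shift and read by fluorescence, 1.33 h after dosing. Primary screen single concentration (25 uM) in duplicate; actives retested in concentration series; loss of signal versus DMSO.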
# [4] = molecular target: human Raf-1 Proto-Oncogene, serine/threonine Kinase (RAF1), RAF1 (gene 5894) (UniProt P04049); assay: NVS_ENZ_hRAF1: NovaScreen (NVS) Enzymatic Assay for human Raf-1 Proto-Oncogene, serine/threonine Kinase (RAF1) (AID 2283216)
# Chain of human Raf-1 Proto-Oncogene, serine/threonine Kinase (RAF1), RAF1 (gene 5894) (P04049 whole entry, looked up): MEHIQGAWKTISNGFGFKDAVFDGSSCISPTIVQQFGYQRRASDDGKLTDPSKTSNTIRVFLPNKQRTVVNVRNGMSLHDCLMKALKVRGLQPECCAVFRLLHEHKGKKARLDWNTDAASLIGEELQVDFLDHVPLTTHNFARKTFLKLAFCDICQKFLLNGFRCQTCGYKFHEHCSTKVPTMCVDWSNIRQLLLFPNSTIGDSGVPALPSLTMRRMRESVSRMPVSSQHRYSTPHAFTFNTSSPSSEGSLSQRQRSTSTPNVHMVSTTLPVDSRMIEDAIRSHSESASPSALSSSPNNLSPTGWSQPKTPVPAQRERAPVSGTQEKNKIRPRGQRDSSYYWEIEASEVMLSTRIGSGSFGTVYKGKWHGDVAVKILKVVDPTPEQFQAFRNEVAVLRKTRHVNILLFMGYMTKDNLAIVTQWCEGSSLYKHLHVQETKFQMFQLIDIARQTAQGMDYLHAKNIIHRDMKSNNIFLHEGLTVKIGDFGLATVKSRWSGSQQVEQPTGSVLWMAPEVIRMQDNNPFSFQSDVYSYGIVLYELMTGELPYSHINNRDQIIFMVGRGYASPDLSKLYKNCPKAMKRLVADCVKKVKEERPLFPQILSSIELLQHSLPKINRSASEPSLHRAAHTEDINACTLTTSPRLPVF
# Summary of the method: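 Cell-free recombinant kinase with specific fluorescent substrate, product separated by electrophoretic mobility shift; read 1 h after dosing. Primary screen at 25 uM in duplicate; hits then run in concentration-response up to 50 uM, fitted as loss of signal versus DMSO.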
# [5] = molecular target: human Tropomyosin Receptor Kinase A (TRKA), NTRK1 (gene 4914) (UniProt P04629); assay: NVS_ENZ_hTrkA: NovaScreen (NVS) Enzymatic Assay for human Tropomyosin Receptor Kinase A (TRKA) (AID 2283224)
# Description: as §1, with “NVS_ENZ_hTrkA” for “NVS_ENZ_hSIRT1”, “plate.NVS_ENZ_hTrkA” for “plate.NVS_ENZ_hSIRT1”, “NVS_ENZ_hTrkA,” for “NVS_ENZ_hSIRT1,”, “NTRK1.” for “SIRT1.”, “kinase” for “hydrolase”, “receptor tyrosine kinase. […]” for “protein deacetylase.”
# [6] = molecular target: human Tyrosine Protein Kinase Receptor Tie-2 (Tie2), TEK (gene 7010) (UniProt Q02763); assay: NVS_ENZ_hTie2: NovaScreen (NVS) Enzymatic Assay for human Tyrosine Protein Kinase Receptor Tie-2 (Tie2) (AID 2283225)
# Chain of human Tyrosine Protein Kinase Receptor Tie-2 (Tie2), TEK (gene 7010) (Q02763 whole entry, looked up): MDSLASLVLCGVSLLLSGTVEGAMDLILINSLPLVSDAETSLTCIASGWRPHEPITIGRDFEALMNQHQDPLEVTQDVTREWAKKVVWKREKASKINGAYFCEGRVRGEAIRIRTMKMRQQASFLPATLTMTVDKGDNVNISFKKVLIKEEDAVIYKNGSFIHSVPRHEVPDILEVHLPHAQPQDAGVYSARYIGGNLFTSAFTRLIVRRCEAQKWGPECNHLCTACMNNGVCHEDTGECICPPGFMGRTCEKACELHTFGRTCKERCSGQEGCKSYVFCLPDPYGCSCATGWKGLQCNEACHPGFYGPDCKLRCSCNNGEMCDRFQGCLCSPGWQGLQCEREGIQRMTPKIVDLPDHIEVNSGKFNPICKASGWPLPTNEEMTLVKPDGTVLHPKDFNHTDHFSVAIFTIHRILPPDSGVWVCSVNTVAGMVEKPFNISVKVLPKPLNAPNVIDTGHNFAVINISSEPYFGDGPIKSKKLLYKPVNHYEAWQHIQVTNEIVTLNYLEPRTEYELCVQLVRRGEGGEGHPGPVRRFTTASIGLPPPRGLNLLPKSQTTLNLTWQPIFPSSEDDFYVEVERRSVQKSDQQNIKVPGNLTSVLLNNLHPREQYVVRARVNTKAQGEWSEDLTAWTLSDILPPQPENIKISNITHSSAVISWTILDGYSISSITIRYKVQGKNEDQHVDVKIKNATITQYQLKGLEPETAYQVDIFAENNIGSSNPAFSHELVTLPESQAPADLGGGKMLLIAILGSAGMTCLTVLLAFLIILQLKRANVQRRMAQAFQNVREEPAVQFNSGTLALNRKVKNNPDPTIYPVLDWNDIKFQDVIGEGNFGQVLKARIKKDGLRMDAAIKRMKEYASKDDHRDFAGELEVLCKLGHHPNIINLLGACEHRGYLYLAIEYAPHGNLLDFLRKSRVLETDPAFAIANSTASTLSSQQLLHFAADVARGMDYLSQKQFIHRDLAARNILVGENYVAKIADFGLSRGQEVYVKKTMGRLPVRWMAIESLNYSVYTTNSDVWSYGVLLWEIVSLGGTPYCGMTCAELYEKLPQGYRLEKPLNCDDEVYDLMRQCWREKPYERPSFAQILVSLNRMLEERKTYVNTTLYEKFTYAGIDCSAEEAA
# Description: as §1, with “NVS_ENZ_hTie2” for “NVS_ENZ_hSIRT1”, “plate.NVS_ENZ_hTie2” for “plate.NVS_ENZ_hSIRT1”, “NVS_ENZ_hTie2,” for “NVS_ENZ_hSIRT1,”, “TEK.” for “SIRT1.”, “kinase” for “hydrolase”, “receptor tyrosine kinase.” for “protein deacetylase.”
# Binding assays used specific radioligands (tritiated, iodinated) with non-radioactive competitive displacement ligands in agonist or antagonist protocols (as indicated) and various reference compounds and inhibitors to titrate specific binding to receptors and transporters. Most enzyme assays (CYPs, kinases, phosphatases, proteases, HDACs) used recombinant protein and specific substrates (fluorescence mostly, some colorimetric and radioactive) and inhibitors, followed by a biochemical separation of substrate and product. All assays for the biochemical HTS were initially run in duplicate at a single concentration (10 uM for CYP450 assays and 25 uM for all others). Assay-chemical combinations meeting a pre-defined threshold (e.g., 30% inhibition and other criteria defined below) were then run in singleton concentration-response format with maximum concentration of 20 uM for CYPs and 50 uM for all others. Each assay was run with positive and negative controls, and concurrent controls on every plate. The follow-up (secondary) screen tested active chemical-pairs in concentration series, as well as a few additional assays not tested in the primary screen, some selected negative inactives, and several cases re-run in the concentration series for confirmatory purposes.
# [7] = molecular target: human Rho Associated Coiled-coil Containing Protein Kinase 1 (ROCK1), ROCK1 (gene 6093) (UniProt Q13464); assay: NVS_ENZ_hROCK1: NovaScreen (NVS) Enzymatic Assay for human Rho Associated Coiled-coil Containing Protein Kinase 1 (ROCK1) (AID 2283214)
# Summary of the method: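 Cell-free recombinant human ROCK1 activity assay; fluorescent substrate and product separated by electrophoretic mobility shift, read 1 h after dosing. Screened in duplicate at 25 uM; loss of signal versus DMSO baseline scored as inhibition.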
# [8] = molecular target: human Protein Tyrosine Phosphatase Receptor Type F (PTPRF), PTPRF (gene 5792) (UniProt P10586); assay: NVS_ENZ_hPTPRF: NovaScreen (NVS) Enzymatic Assay for human Protein Tyrosine Phosphatase Receptor Type F (PTPRF) (AID 2283213)
# Summary of the method: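 Cell-free fluorescence enzyme assay with recombinant protein and substrate; product separated by electrophoretic mobility shift. Read 1 h after dosing, single 25 uM duplicate screen, then concentration-response up to 50 uM; loss of signal vs DMSO.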
# [9] = molecular target: human SRC Proto-Oncogene, Non-receptor Tyrosine Kinase (SRC), SRC (gene 6714) (UniProt P12931); assay: NVS_ENZ_hSRC: NovaScreen (NVS) Enzymatic Assay for human SRC Proto-Oncogene, Non-receptor Tyrosine Kinase (SRC) (AID 2283223)
# Chain of human SRC Proto-Oncogene, Non-receptor Tyrosine Kinase (SRC), SRC (gene 6714) (P12931 whole entry, looked up): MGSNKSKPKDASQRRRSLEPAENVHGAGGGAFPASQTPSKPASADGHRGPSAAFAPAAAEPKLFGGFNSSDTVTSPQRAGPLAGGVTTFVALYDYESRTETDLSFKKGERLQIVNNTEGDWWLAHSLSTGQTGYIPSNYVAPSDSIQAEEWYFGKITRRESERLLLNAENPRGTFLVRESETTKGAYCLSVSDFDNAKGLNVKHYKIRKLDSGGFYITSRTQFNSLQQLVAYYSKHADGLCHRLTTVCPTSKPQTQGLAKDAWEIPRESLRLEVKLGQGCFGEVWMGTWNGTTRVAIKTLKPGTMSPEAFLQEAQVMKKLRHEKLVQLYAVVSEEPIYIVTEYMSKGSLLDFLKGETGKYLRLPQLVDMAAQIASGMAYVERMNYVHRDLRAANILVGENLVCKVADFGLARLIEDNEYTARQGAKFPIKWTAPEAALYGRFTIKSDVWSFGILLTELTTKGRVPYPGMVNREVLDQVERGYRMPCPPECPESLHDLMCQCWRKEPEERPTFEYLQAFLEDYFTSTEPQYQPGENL
# Summary of the method: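 Cell-free kinase activity assay with fluorescent substrate, product separated by electrophoretic mobility shift, read 1 h after dosing. Duplicate single point at 25 uM, then concentration-response up to 50 uM; loss of signal versus DMSO.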
# [10] = molecular target: human Sirtuin 2 (SIRT2), SIRT2 (gene 22933) (UniProt Q8IXJ6); assay: NVS_ENZ_hSIRT2: NovaScreen (NVS) Enzymatic Assay for human Sirtuin 2 (SIRT2) (AID 2283217)
# Summary of the method: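 Cell-free recombinant human SIRT2, fluorescent substrate with product separated by electrophoretic mobility shift, 1 hr. Screened in duplicate at 25 uM; hits rerun singly in concentration-response up to 50 uM, relative to DMSO.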
smiles,measurement,setting,value
OCCN(CCO)CCO,outcome,[1],inactive
CCCCCCCCCCCCc1cccc(S(=O)(=O)O)c1,AC50,[2],6.82 µM (active)
same,AC50,[3],14.4 µM (active)
same,AC50,[4],28.8 µM (active)
same,AC50,[5],36.3 µM (active)
same,AC50,[6],12.4 µM (active)
COc1ccccc1N,AC50,[2],17.5 µM (active)
same,AC50,[1],25.4 µM (active)
O=C(O)C1(c2ccc3c(c2)OC[C@H](Cc2ccc(-c4ccccc4)cc2)[C@H]3O)CCCC1,outcome,[7],inactive
CN(C)C(=S)S,AC50,[2],7.44 µM (active)
Oc1cc(Cl)c(Cl)cc1Cl,outcome,[4],inactive
COc1nn(C(=O)NS(=O)(=O)c2ccccc2OC(F)(F)F)c(=O)n1C,AC50,[6],24.5 µM (active)
O=C(N[C@H]1CN2CCC1CC2)c1ccc2c(c1)OCCO2,outcome,[4],inactive
same,outcome,[6],inactive
CC(C)O.CC(C)O.OCCN(CCO)CCO.OCCN(CCO)CCO.[Ti],AC50,[8],3.38 µM (active)
same,AC50,[3],0.119 µM (active)
same,outcome,[4],inactive
same,AC50,[9],0.00229 µM (active)
same,AC50,[6],3.53 µM (active)
CCCCCCCCCCCCOS(=O)(=O)O,AC50,[4],25 µM (active)
same,AC50,[6],26.9 µM (active)
Clc1cccc(Cl)c1Cl,outcome,[8],inactive
same,outcome,[3],inactive
same,outcome,[4],inactive
same,outcome,[1],inactive
same,outcome,[6],inactive
O=C1c2ccccc2C(=O)C1C(=O)C(c1ccccc1)c1ccc(Cl)cc1 (configuration not stated),AC50,[6],2.26 µM (active)
O=C(O)CC(O)(CC(=O)O)C(=O)O,outcome,[4],inactive
N#Cc1cccnc1,outcome,[7],inactive
same,outcome,[10],inactive
same,outcome,[9],inactive
same,outcome,[6],inactive
